# Data: PubChem BioAssay (Tox21)
# Several values for one entry are separate records, joined by “and”; a condition that tells them apart may be missing. Equal entries are not always repeated. Records with an inconclusive call do not appear. Entries that show only a call come without a potency. A structure can be active in one record and inactive in another. Activity calls are given as the source filed them. Unless noted, calls follow the shape of the dose curve; as a rule, active = well fitted curve in the direction sought with a large enough effect in the repeat runs; inconclusive = weak or mixed curves; inactive = no such curve, though single readings can be large; an effect the other way counts as inactive or inconclusive.
# Columns and labels:
# [1] = target: Thyrotropin-releasing hormone receptor (Homo sapiens) (UniProt P34981); assay: qHTS assay to identify small molecule agonists of the thyrotropin-releasing hormone receptor (TRHR) signaling pathway (AID 1346891; calls by dose curve;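 also: HEK293 cells expressing TRHR with calcium dye readout; series mostly up to about 58 µM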)
# In short: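 In 1536-format, 1500 TRHR-Hek293 cells per well grew 18 h, took up calcium dye for 2 h at 37 °C, received compound, and were read kinetically; 15-point titrations, triplicates.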
# [2] = Human pregnane X receptor (PXR) small molecule agonists, qHTS cell viability counter screen (AID 1346977); also: nearly all actives have a fitted effect of over 50% in size; also: potency is read from the fitted curve at half-maximal effect
# In short: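 Readout is CellTiter-Fluor fluorescence from PXR-Luc HepG2 cells. Plated cells rested 5hr, then were treated with compounds for 24hr at 37C and 5% CO2, with reagent present during the last hour.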
# [3] = Caspase-3/7 induction in HepG2 cells by small molecules, qHTS assay (AID 1346978); also: nearly all actives have a fitted effect of over 15% in size
# In short: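 Wild-type HepG2 cells (2,000/well) were settled 5 h at 37 C, 5% CO2, then exposed to compounds in DMSO for 17 h. Caspase-3/7 activity was read by luminescence 30 min after adding Caspase-Glo 3/7 reagent at room temperature.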
# [4] = Caspase-3/7 induction in CHO-K1 cells by small molecules, qHTS cell viability counter screen (AID 1346979); also: nearly all actives have a fitted effect of over 35% in size; also: potency is read from the fitted curve at half-maximal effect
# In short: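 To flag cytotoxic compounds, treated CHO-K1 wild-type cells were given CellTiter-Fluor at 16hr and read fluorescently after 1hr at 37C; the caspase-3/7 luminescence was measured in these same wells.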
# [5] = Caspase-3/7 induction in CHO-K1 cells by small molecules, qHTS assay (AID 1346980); also: nearly all actives have a fitted effect of over 15% in size
# In short: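 Wild-type cells were seeded at 1,500 per well and settled 5 hr at 37 C, 5% CO2, then exposed to DMSO-dissolved compounds for 17 hr. Caspase-Glo 3/7 reagent was added, and luminescence was read after 30min at room temperature.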
# [6] = Caspase-3/7 induction in HepG2 cells by small molecules, qHTS cell viability counter screen (AID 1346981); also: nearly all actives have a fitted effect of over 30% in size; also: potency is read from the fitted curve at half-maximal effect
# In short: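 HepG2, WT, 2,000 cells/well; 5 hr pre-incubation 37 C/5% CO2; compound pin-transferred from DMSO; 16 hr exposure; CellTiter-Fluor, 1 hr; fluorescence read.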
# [7] = target: Nuclear receptor subfamily 1 group I member 2 (Homo sapiens) (UniProt O75469); assay: Human pregnane X receptor (PXR) small molecule agonists, qHTS assay (AID 1346982); also: nearly all actives have a fitted effect of over 35% in size; also: potency is read from the fitted curve at half-maximal effect
# In short: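 Luciferase signal from ONE-Glo (30 min, room temperature) measured activation of hPXR-driven CYP3A4 reporter expression in PXR-Luc HepG2 cells treated with compounds for 24 hr at 37 C.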
# [8] = target: Nuclear receptor subfamily 1 group I member 2 (Rattus norvegicus) (UniProt Q9R1A7); assay: Rat pregnane X receptor (rPXR) activation by small molecules, qHTS assay (AID 1346983); details: rPXR luciferase reporter cells, One-Glo luminescence, 24 h; max activation: stronger effect = higher value; also: nearly all actives have a fitted effect of over 20% in size; also: potency is read from the fitted curve at half-maximal effect
# In short: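 Cell-based rPXR luciferase reporter assay, 2,000 cells per well, rested 5hr at 37 C before compound addition in DMSO, then 24 hr at 37 C. One-Glo reagent was added and luminescence read after 30 min at room temperature.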
# [9] = target: Acetylcholinesterase (Homo sapiens) (UniProt P22303); assay: Acetylcholinesterase (AChE) small molecule antagonists: colormetric cell-based qHTS assay (AID 1347395; calls by dose curve; also: nearly all actives have a fitted effect of over 30% in size; also: potency is read from the fitted curve at half-maximal effect)
# In short: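 Neuroblastoma line SH-SY5Y supplied the enzyme; cells were preincubated with compound for 30 min at 37 C and 5% CO2. Acetylthiocholine with DTNB was then added for 90 min at 37 C, and thiocholine was measured by colour.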
# [10] = target: Acetylcholinesterase (Homo sapiens) (UniProt P22303); assay: Acetylcholinesterase (AChE) small molecule antagonists: enzyme-based qHTS assay (AID 1347397; calls by dose curve; also: nearly all actives have a fitted effect of over 55% in size); details: Potency: AChE enzyme activity inhibition
# In short: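 Recombinant human AChE, dispensed at 50 mU/mL, was preincubated with Tox21 10K compounds or DMSO vehicle for 30 min at room temperature. DTNB plus acetylthiocholine was then added, and thiocholine was measured colorimetrically after a further 10 min.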
# Chain of Nuclear receptor subfamily 1 group I member 2 (Rattus norvegicus) (Q9R1A7 whole entry, looked up): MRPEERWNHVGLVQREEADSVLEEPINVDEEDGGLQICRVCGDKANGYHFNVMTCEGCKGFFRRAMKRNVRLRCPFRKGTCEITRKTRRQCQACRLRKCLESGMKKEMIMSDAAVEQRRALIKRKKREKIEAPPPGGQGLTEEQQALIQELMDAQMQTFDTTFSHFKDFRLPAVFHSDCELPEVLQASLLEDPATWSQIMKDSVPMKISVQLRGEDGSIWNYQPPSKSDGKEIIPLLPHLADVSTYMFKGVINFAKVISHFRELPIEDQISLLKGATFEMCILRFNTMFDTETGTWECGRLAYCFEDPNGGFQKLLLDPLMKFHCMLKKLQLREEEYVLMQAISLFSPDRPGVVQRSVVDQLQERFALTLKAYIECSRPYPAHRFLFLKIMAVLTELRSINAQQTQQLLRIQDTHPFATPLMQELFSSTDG
# Chain of Acetylcholinesterase (Homo sapiens) (P22303 whole entry, looked up): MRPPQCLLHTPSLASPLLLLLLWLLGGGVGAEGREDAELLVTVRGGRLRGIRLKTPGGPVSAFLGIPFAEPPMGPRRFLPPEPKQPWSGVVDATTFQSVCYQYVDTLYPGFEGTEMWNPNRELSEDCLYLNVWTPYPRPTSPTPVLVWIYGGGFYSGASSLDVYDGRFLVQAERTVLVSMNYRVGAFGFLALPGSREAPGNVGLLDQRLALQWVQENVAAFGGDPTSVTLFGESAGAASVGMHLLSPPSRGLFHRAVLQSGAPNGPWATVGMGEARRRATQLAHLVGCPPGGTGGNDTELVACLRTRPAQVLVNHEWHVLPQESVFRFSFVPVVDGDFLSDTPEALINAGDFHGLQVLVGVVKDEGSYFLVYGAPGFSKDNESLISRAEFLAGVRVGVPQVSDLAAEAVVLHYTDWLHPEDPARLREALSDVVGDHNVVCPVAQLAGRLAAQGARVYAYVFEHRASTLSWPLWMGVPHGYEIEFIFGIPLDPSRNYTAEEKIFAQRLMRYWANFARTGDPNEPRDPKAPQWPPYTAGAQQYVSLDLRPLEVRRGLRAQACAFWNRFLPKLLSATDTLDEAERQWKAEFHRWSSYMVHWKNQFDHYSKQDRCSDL
# Chain of Thyrotropin-releasing hormone receptor (Homo sapiens) (P34981 whole entry, looked up): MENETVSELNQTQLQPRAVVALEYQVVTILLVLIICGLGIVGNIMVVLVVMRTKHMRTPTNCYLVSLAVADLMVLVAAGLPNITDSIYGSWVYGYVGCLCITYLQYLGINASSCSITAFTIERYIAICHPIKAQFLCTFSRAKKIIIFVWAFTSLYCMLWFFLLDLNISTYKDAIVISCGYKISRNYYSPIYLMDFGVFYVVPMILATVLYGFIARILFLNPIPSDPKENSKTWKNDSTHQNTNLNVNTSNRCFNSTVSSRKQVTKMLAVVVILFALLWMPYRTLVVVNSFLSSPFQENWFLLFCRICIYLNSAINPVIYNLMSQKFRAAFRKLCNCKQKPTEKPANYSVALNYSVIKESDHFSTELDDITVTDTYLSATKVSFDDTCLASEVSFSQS
# Chain of Nuclear receptor subfamily 1 group I member 2 (Homo sapiens) (O75469 whole entry, looked up): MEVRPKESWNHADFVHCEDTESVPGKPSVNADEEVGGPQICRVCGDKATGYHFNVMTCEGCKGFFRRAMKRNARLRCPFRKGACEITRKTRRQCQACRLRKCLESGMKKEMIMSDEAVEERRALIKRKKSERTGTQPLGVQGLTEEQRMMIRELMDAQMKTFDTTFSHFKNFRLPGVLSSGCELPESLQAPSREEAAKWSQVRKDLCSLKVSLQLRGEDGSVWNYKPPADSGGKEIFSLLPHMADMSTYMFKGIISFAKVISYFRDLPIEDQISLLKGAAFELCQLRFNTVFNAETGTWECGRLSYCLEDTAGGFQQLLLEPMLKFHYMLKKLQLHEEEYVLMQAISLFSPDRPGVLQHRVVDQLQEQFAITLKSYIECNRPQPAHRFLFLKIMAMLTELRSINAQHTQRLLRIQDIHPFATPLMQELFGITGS
Compound,outcome [1],Potency [2],outcome [3],Potency [4],outcome [5],Potency [6],Potency [7],max activation [8],Potency [9],Potency [10],Potency [8]
OC[C@@H](O)[C@H]1O[C@@H]2O[C@H](C(Cl)(Cl)Cl)O[C@@H]2[C@H]1O,inactive,inactive,inactive,inactive,inactive,inactive,inactive,-1.13% (inactive),inactive,inactive,–
CNC(=O)Oc1cccc2ccccc12,inactive,inactive,inactive,inactive,inactive,inactive,68 µM (active) and inactive,-0.0164% (inactive),2.22 µM (active) and inactive,–,–
O=[N+]([O-])c1cc([As](=O)(O)O)ccc1O,inactive,inactive,inactive,inactive,inactive,inactive,inactive,–,inactive,inactive,12.6 µM (active)
COc1cc(-c2ccc(N)c(OC)c2)ccc1N,inactive,inactive,inactive,inactive and 58.3 µM (active),inactive,inactive and 46.3 µM (active),–,–,–,–,–
C[C@H]1C(=O)O[C@@H]2CCN3CC=C(COC(=O)[C@](C)(O)[C@]1(C)O)[C@H]23,inactive,inactive,inactive,inactive,inactive,inactive,inactive,-2.06% (inactive),inactive,–,–
N#Cc1cccc(C#N)c1,inactive,inactive,inactive,inactive,inactive,inactive,inactive,–,inactive,–,–
O=C(O)c1cc(Oc2ccc(C(F)(F)F)cc2Cl)ccc1[N+](=O)[O-],inactive,inactive,inactive,inactive,inactive,inactive,inactive and 61.4 µM (active),–,inactive,–,–
Nc1ccc(N)cc1,inactive,54.5 µM (active) and inactive,inactive,48.8 µM (active) and 54.5 µM (active),inactive,54.5 µM (active) and inactive,54.5 µM (active) [middle of 4 runs],–,–,–,–
CCOC(=O)CC(SP(=O)(OC)OC)C(=O)OCC (stereo not drawn),inactive,inactive,inactive,inactive,inactive,inactive,inactive,–,3.02 µM (active) and 3.56 µM (active),–,–
COC(C)(C)CCCC(C)C/C=C/C(C)=C/C(=O)OC(C)C (stereo not drawn),inactive,inactive,inactive,inactive,inactive,inactive,47.8 µM (active),-0.367% (inactive),inactive,inactive,–
CNCC(O)c1ccc(O)cc1 (stereo not drawn),inactive,inactive,inactive,inactive,inactive,inactive,inactive,-2.53% (inactive),inactive,inactive,–
COP(=S)(OC)Oc1ccc(SC)c(C)c1,inactive,inactive,inactive,inactive,inactive,inactive,60.4 µM (active) and 37.6 µM (active),1.15% (inactive),inactive,inactive,–
C=CC#N,inactive,inactive,inactive,inactive,inactive,inactive,inactive,–,inactive,–,–
CCCCC(CC)C(=O)Cl (stereo not drawn),inactive,inactive,inactive,inactive,inactive,inactive,inactive,–,inactive,–,–
CNC(=O)O/N=C/C(C)(C)S(C)(=O)=O,inactive,inactive,inactive,inactive,inactive,inactive,inactive,–,–,–,–
Nc1ccc([As](=O)(O)O)cc1,inactive,inactive,inactive,inactive,inactive,inactive,inactive,-1.25% (inactive),inactive,–,–
CNc1cnn(-c2cccc(C(F)(F)F)c2)c(=O)c1Cl,inactive,inactive,inactive,inactive,inactive,inactive,46.8 µM (active) and 34.4 µM (active),–,inactive,–,–
COP(=S)(OC)SCN1C(=O)c2ccccc2C1=O,inactive,inactive,inactive,inactive,inactive,inactive,inactive,-1.79% (inactive),71.5 µM (active) and 39.9 µM (active),inactive,–
CNC(=O)O/N=C/C(C)(C)SC,inactive,inactive,inactive,inactive,inactive,inactive,69.2 µM (active) and inactive,–,–,–,–
Sc1ccccc1,inactive,inactive,inactive,inactive,inactive,inactive,inactive,–,inactive,–,–
CCOc1ccc(N)cc1,inactive,inactive,inactive,inactive,inactive,inactive,inactive,–,inactive,–,–
OCCCCO,inactive,inactive,inactive,inactive,inactive,inactive,–,–,–,–,–

Compound,outcome [1],Potency [2],outcome [3],Potency [4],outcome [5],Potency [6],Potency [7],max activation [8],Potency [9],Potency [10],Potency [8]
O=C(O)COc1ccccc1,inactive,inactive,inactive,inactive,inactive,inactive,inactive,-1.4% (inactive),inactive,–,–
O=P1(NCCCl)OCCCN1CCCl (stereo not drawn),inactive,inactive,inactive,inactive,inactive,inactive,–,–,–,–,–
O=C(O)Cc1ccccc1,inactive,inactive,inactive,inactive,inactive,inactive,inactive,–,inactive,–,–
CC12CC1(C)C(=O)N(c1cc(Cl)cc(Cl)c1)C2=O (stereo not drawn),inactive,inactive,inactive,inactive,inactive,inactive,60.9 µM (active) and 24.3 µM (active),–,inactive,–,–
Nc1nc(N)nc(NC2CC2)n1,inactive,inactive,inactive,inactive,inactive,inactive,inactive,-4.09% (inactive),inactive,–,–
CC(C)(C)C(=O)CCl,inactive,inactive,inactive,inactive,inactive,inactive,inactive,–,inactive,–,–
Cc1cc(O)ccc1Cl,inactive,inactive,inactive,inactive,inactive,inactive,inactive,-2.1% (inactive),inactive,–,–
Oc1c(Br)cc(Br)cc1Br,inactive,inactive,inactive,inactive,inactive,inactive,68.7 µM (active) and 61.1 µM (active) and inactive,-2.81% (inactive),inactive,inactive,–
O=S(=O)(O)OOS(=O)(=O)O,inactive,inactive,inactive,inactive,inactive,inactive,inactive,–,inactive,inactive,–
Cc1cccc(N)c1C,inactive,inactive,inactive,inactive,inactive,inactive,61.1 µM (active),–,inactive,inactive,–
N#CN=C(N)N,inactive,inactive,inactive,inactive,inactive,inactive,inactive,–,inactive,inactive,–
Cc1cccc(C)c1N,inactive,inactive,inactive,inactive,inactive,inactive,inactive,–,inactive,inactive,–
O=[N+]([O-])c1ccc(Cl)c(Cl)c1,inactive,inactive,inactive,inactive,inactive,inactive,inactive,–,inactive,–,–
ClCCOCCCl,inactive,inactive,inactive,inactive,inactive,inactive,inactive,–,inactive,inactive,–
CN(C)CCC#N,inactive,inactive,inactive,inactive,inactive,inactive,inactive,–,inactive,–,–
CCCOC(=O)c1ccccc1C(=O)OCCC,inactive,inactive,inactive,inactive,inactive,inactive,inactive,–,inactive,inactive,–
CCNc1nc(Cl)nc(NC(C)C)n1,inactive,inactive,inactive,inactive,inactive,inactive,67.8 µM (active) and 61.1 µM (active),–,inactive,inactive,–
ClC(Cl)c1ccccc1,inactive,inactive,inactive,inactive,inactive,inactive,inactive,–,inactive,inactive,–
CSc1nnc(C(C)(C)C)c(=O)n1N,inactive,inactive,inactive,inactive,inactive,inactive,inactive,–,inactive,–,–
COS(=O)(=O)OC,inactive,inactive,inactive,inactive,inactive,inactive,inactive,–,inactive,inactive,–
CC(=O)/C=C/c1ccccc1,inactive,inactive,inactive,inactive,inactive,inactive,inactive,–,inactive,–,–
Cc1ccc(O)c(C)c1,inactive,inactive,inactive,inactive,inactive,inactive,inactive,–,inactive,inactive,–
